# This is part of a sample that, as a whole, favours compounds with a hit. Of some 83,000 tested, about 20% had one in any assay.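 Each cell line was grown in a 96-well plate and treated with one concentration of compound for 48 hours. Values below 10 were considered active.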 Values without a mark were called inactive. Calls of active or inactive are those of the source.
# Tested on: SNB-75 CNS
# Experiment: NCI-60 one-dose screen, 48 h (100 = growth as untreated, 0 = no growth, -100 = all killed)
# Settings: 10 µM unless noted
row,SMILES,growth
1,COc1ccc2c(c1)C(=O)c1c-2c(=O)n(CCCCCCC(=O)NO)c2ccccc12,29.7%
2,CCC(C)(C)C(=O)O[C@H]1C[C@@H](C)C=C2C=C[C@H](C)[C@H](CC[C@@H]3C[C@@H](O)CC(=O)O3)[C@H]21,13.7%
3,CCC1=C(c2ccc(OC)cc2)C(C)(C)Oc2c1ccc(O)c2CN1CCCC1,41.3%
4,O=C(Nc1ccc(Cl)cc1)Nc1ccc(Nc2nncc3ccccc23)cc1,46.3%
5,C=C(C[C@@](O)(C(=O)Oc1ccccc1)C(=O)C1CCCCC1)c1ccccc1,72.3%
6,CCCCCCCC1(C)NC(=O)NC1=O (stereo not drawn),84.5%
7,CCOC(=O)c1c(C)c(C(=O)OCC)n(C)c1C,83.6%
8,CCc1[nH]nc(-c2ccc(OC)cc2)c1-c1ccccc1OCCN(CC)CC,60.4%
9,COc1ncc(-c2ccc3nccc(C#CCN4CCN(S(C)(=O)=O)CC4)c3c2)cc1NS(=O)(=O)c1ccc(F)cc1F,-11.4% (active)
10,COc1ccc2c(c1)C(=O)c1c-2c(OCCCN(C)C)nc2cc(Br)ccc12,79.2%
11,N#Cc1c(N)[nH]c(S)c1C#N,97.2%
12,CC(O)c1nc2c(c(=O)n(C)c(=O)n2C)n1C (stereo not drawn),102%
13,Cc1ccc(NC(=O)Nc2ccc(-c3cccnc3)cc2N2CCC(CO)CC2)cc1,15.3%
14,CCCCCCCCCCCCCCCCN=C(CC(=O)O)C(=O)O,91.6%
15,COc1ccc(CCN2CCCN3C2=Nc2ccccc2S3(=O)=O)cc1,16.2%
16,Cc1nnc(Nc2ccc(NC(=O)Nc3ccc(Cl)cc3)cc2)c2ccccc12,68.1%

row,SMILES,growth
1,C=C(C[C@](O)(C(=O)/C=C/c1ccc(Cl)cc1)C(=O)OC)c1ccccc1,75.7%
2,O=C(/C=C/c1ccccc1Cl)c1ccc(O)cc1,46.7%
3,CC(=O)NC1(C(=O)O)CCCC1,102%
4,CCOC(=O)c1cc(-c2cccnc2)nc2c(Cl)cc(Cl)cc12,104%
5,O=C1C(=O)c2ccc(Br)cc2-c2cc(Br)ccc21,84.2%
6,CCN1CCN(c2cc(-c3cn[nH]c3-c3cc(C)cc(OC)c3)nc(-c3cccnc3)n2)CC1,75.9%
7,ClC1=C(Cl)C(Cl)=C(Cl)C1=C/C=C/c1ccccc1,19.8%
8,O=C(CN1CCCCC1)Sc1nnc2sc3ccccc3n12,74.6%
9,CN1CCN(Cc2ccc(NC(=O)c3[nH]ncc3Nc3ccnc4ccnn34)cc2)CC1,63.2%
10,CC1=CC(=O)C(C(C)=Nc2ccccc2Cl)C(=O)O1 (stereo not drawn),83.6%
11,CSc1ncc2ncn(C3OC(CO)C(O)C3O)c2n1 (stereo not drawn),96%
12,COc1ccc2nc3cc(Cl)ccc3c(Nc3cc(C(C)C)c(O)cc3C)c2c1,63.7%
13,c1cnc2ccc3ncccc3c2c1,89.5%
14,O=C(Nc1ccc(Cl)cc1)Nc1ccc(Oc2nncc3ccccc23)cc1,-3.13% (active)
15,CN(CC(=O)N(Cc1ccc(C2CCCCC2)cc1)c1ccc(C(=O)O)cc1)S(=O)(=O)c1c(F)c(F)c(F)c(F)c1F,68.6%
16,CCN(CC)CCCNCCCNc1cc(OC)cc2cccnc12,82.8%

# Tested on: SNB-19 CNS
# Experiment: as above
# Settings: 10 µM unless noted
row,SMILES,growth [%]
1,CCCCCCCCCCCCCCCCCC1=NC(C)(C)CN1CCO,38.2
2,COc1cc(C2C=C(c3ccc(C)cc3)Nc3nc(SC)[nH]c(=O)c32)ccc1Oc1ccnc2cc(Cl)ccc12 (stereo not drawn),71.7
3,COc1ccc(-c2cncn2-c2ccc(-c3nc4cc(OC)c(OC)c(OC)c4s3)cc2)cc1N,72.1
4,CCCCCCCCCCSc1ncnc2nc[nH]c12,74.7
5,CN1C(=O)/C(=C/c2nc(-c3cccc(F)c3)n3ccccc23)c2ccccc21,76.8
6,CCCCCCCC/C=C/CCCCCCCC1=NC(C)(C)CN1CCO,60.5

# Tested on: U251 CNS
# Experiment: as above
# Settings: 10 µM unless noted
row,SMILES,growth
1,COc1ccc2c(c1)C(=O)c1c-2c(=O)n(CCCCCCC(=O)NO)c2ccccc12,-58.8% (active)
2,CCC1=C(c2ccc(OC)cc2)C(C)(C)Oc2c1ccc(O)c2CN1CCCC1,-25.4% (active)
3,CCCCCCCCCCCCCCCCCC1=NC(C)(C)CN1CCO,-57.9% (active)
4,O=C(Nc1ccc(Cl)cc1)Nc1ccc(Nc2nncc3ccccc23)cc1,18.3%
5,COc1cc(C2C=C(c3ccc(C)cc3)Nc3nc(SC)[nH]c(=O)c32)ccc1Oc1ccnc2cc(Cl)ccc12 (stereo not drawn),80.1%
6,C=C(C[C@@](O)(C(=O)Oc1ccccc1)C(=O)C1CCCCC1)c1ccccc1,95.8%
7,CCCCCCCC1(C)NC(=O)NC1=O (stereo not drawn),99.5%
8,CCOC(=O)c1c(C)c(C(=O)OCC)n(C)c1C,99.5%
9,COc1ccc(-c2cncn2-c2ccc(-c3nc4cc(OC)c(OC)c(OC)c4s3)cc2)cc1N,56.3%
10,CCc1[nH]nc(-c2ccc(OC)cc2)c1-c1ccccc1OCCN(CC)CC,96%
11,COc1ncc(-c2ccc3nccc(C#CCN4CCN(S(C)(=O)=O)CC4)c3c2)cc1NS(=O)(=O)c1ccc(F)cc1F,6.79% (active)
12,COc1ccc2c(c1)C(=O)c1c-2c(OCCCN(C)C)nc2cc(Br)ccc12,-75.7% (active)
13,N#Cc1c(N)[nH]c(S)c1C#N,101%
14,CC(O)c1nc2c(c(=O)n(C)c(=O)n2C)n1C (stereo not drawn),102%
15,Cc1ccc(NC(=O)Nc2ccc(-c3cccnc3)cc2N2CCC(CO)CC2)cc1,11.3%
16,CCCCCCCCCCCCCCCCN=C(CC(=O)O)C(=O)O,101%
17,COc1ccc(CCN2CCCN3C2=Nc2ccccc2S3(=O)=O)cc1,30%
18,Cc1nnc(Nc2ccc(NC(=O)Nc3ccc(Cl)cc3)cc2)c2ccccc12,5.4% (active)

row,SMILES,growth
1,CCCCCCCCCCSc1ncnc2nc[nH]c12,68.8%
2,C=C(C[C@](O)(C(=O)/C=C/c1ccc(Cl)cc1)C(=O)OC)c1ccccc1,28.6%
3,O=C(/C=C/c1ccccc1Cl)c1ccc(O)cc1,31.4%
4,CC(=O)NC1(C(=O)O)CCCC1,107%
5,CCOC(=O)c1cc(-c2cccnc2)nc2c(Cl)cc(Cl)cc12,70.3%
6,CN1C(=O)/C(=C/c2nc(-c3cccc(F)c3)n3ccccc23)c2ccccc21,56.7%
7,O=C1C(=O)c2ccc(Br)cc2-c2cc(Br)ccc21,-31.8% (active)
8,CCN1CCN(c2cc(-c3cn[nH]c3-c3cc(C)cc(OC)c3)nc(-c3cccnc3)n2)CC1,48.3%
9,ClC1=C(Cl)C(Cl)=C(Cl)C1=C/C=C/c1ccccc1,-93.3% (active)
10,O=C(CN1CCCCC1)Sc1nnc2sc3ccccc3n12,98.5%
11,CC1=CC(=O)C(C(C)=Nc2ccccc2Cl)C(=O)O1 (stereo not drawn),103%
12,CSc1ncc2ncn(C3OC(CO)C(O)C3O)c2n1 (stereo not drawn),103%
13,COc1ccc2nc3cc(Cl)ccc3c(Nc3cc(C(C)C)c(O)cc3C)c2c1,19.5%
14,c1cnc2ccc3ncccc3c2c1,104%
15,CCCCCCCC/C=C/CCCCCCCC1=NC(C)(C)CN1CCO,-35.5% (active)
16,CN(CC(=O)N(Cc1ccc(C2CCCCC2)cc1)c1ccc(C(=O)O)cc1)S(=O)(=O)c1c(F)c(F)c(F)c(F)c1F,-25.4% (active)
17,CCN(CC)CCCNCCCNc1cc(OC)cc2cccnc12,77.9%

# — PubChem BioAssay (NCI)
